Test results: the supplement of paper PMC11417369
± gives the standard deviation of the averaged measurements. Whole data set: some 25,000 sequences, median “ln(normalized median fluorescence intensity)” near 8.6, cut for the highest 2% near 10. This excerpt belongs to a sample that is enriched for the highest values.

tested on: PfAP2-EXP AP2 domain (GST-tagged); experiment: gcPBM binding intensity (ln(normalized median fluorescence intensity)); higher = stronger DNA binding
Method in brief: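 Using an Agilent 4 × 180k array, primer-extended double-stranded 36-bp intergenic genomic probes and negative controls were exposed for 1 h to GST-fused P. falciparum DNA-binding domains expressed in E. coli. Binding was carried out in 1× PBS with 1% milk, 0.2 mg/ml BSA, 0.5% salmon testes DNA and 0.03% Triton X-100, and protein was detected with Alexa488 anti-GST antibody and a 488 nm scan. Binding intensity is the highest Masliner-normalised natural-log median intensity across replicate spots of either probe orientation.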

Sequence | gcPBM binding intensity (ln)
AATGATACACATATATGTACATATATATATATATAT [XGTACX_site5391] | 10 ± 0.58
CATATACACCAACACACACACACACCCACAAAAAAA [CACACA_site496] | 8.53 ± 0.4
ACACATATATATTATTATTATATAATATATATATAT [CACACA_negctrl_site1545] | 9.21 ± 0.15
CAAAATTGACATGACGCACACAAGTGTAGATATTTT [CACACA_site1250] | 8.57 ± 0.4
AAAAAAAAAAAAAAAAGTACAAAAAGGAGAAAGATA [XGTACX_site7862] | 8.9 ± 0.47
AATATAAGAATATATACACACATAAATACATACATA [CACACA_site4128] | 8.6 ± 0.31
TATCTGTAAATGGACACACACATATATATATATATA [CACACA_site5926] | 10.2 ± 0.2
ATAAATATACATTATACCGACCATGTGGATATTATA [XGTACX_negctrl_site241] | 8.43 ± 0.49
AAGTACATACATAAAACACACACATATATATATATA [CACACA_site8541] | 10.2 ± 0.17
TGTTCATTTATTTACTTACACACTTTATATATGTGG [CACACA_site1410] | 8.79 ± 0.53
TCATAAATATGAAAAAGTACAAAGGTAGATTTTGAA [XGTACX_site4535] | 8.48 ± 0.3
TTATTATATAAAATAAATAACAAAAAAAATAAAATA [GTGCAC_negctrl_site548] | 8.45 ± 0.43
ATTATTAAAAAGATGTAAATAAATGAATATATGCTT [CACACA_negctrl_site539] | 8.47 ± 0.39
ATTCTAATCATATACACACCCATATATATATATATA [CACACA_site1774] | 10.3 ± 0.3
ATAATATAGAAACACACACACATATATATATACATT [CACACA_site555] | 8.71 ± 0.29
ATAAATAAATAAATACGTACATATATATATATATAT [XGTACX_site8838] | 9.98 ± 0.38
ATAATAAAAAAAAATGCACACATATATATATATATA [CACACA_site8766] | 10.3 ± 0.34
TTATAAATATTCTTGGGTACTTAAGATGATATGTAA [XGTACX_site5496] | 8.34 ± 0.39
TGTTTTATTATTTATAGTACATAAAAAAATATTGTA [XGTACX_site8963] | 8.25 ± 0.24
TTTATATTTAAATGCATGCACTTTCTATTTTTTTTT [GTGCAC_site9959] | 10 ± 0.33
AAAGGATACAGACACACACACACATATATATATATA [CACACA_site906] | 10.1 ± 0.4
TTTTTTTTTTTTTTTATAGTACATTACCAAAAAAAA [CACACA_negctrl_site1197] | 8.27 ± 0.39
ATAATGTAGAACTAGAGTACATAAAAAAATAAACAT [XGTACX_site5205] | 9.06 ± 0.47
AAATTATAATTAGGAACACACATATATATATATATA [CACACA_site3098] | 10.1 ± 0.33
ATATATATATATATATGTACATATATATACATATAT [XGTACX_site6987] | 10.1 ± 0.43

Sequence | gcPBM binding intensity (ln)
TTTATATAGAAACACACACACAAAAAAAAAAAAAAA [CACACA_site2646] | 8.24 ± 0.52
CATTAAAAAGAAAGTTCACACACATATATATGACGG [CACACA_site8836] | 8.84 ± 0.57
TTTTAAATATGCCATACACACTACTATATAATAAAT [CACACA_site5119] | 8.58 ± 0.34
TATATATATAAAATATGTACATAAAATTATTTATTT [XGTACX_site7666] | 8.61 ± 0.26
TATATATATAATATATGTACATATTAATTATGTATA [XGTACX_site5366] | 8.79 ± 0.13
ATTGGACTATAAATAGGTACACATATATATATATAT [XGTACX_site7562] | 10.4 ± 0.33
ATATATAATCATCACACATGCAGCCCTGATGAAAAA [TGCATGCA_site687] | 8.77 ± 0.38
AATATATATATTAAATGTACATTACATAATTATATA [XGTACX_site3450] | 8.54 ± 0.43
ATATATAATATAATATGTACATATAATCAATCCTGT [XGTACX_site8694] | 8.48 ± 0.28
TACATAAAATATATCACACATATAATATATATATAT [CACACA_site5834] | 9.54 ± 0.16
GAAAAAAAAAAAAATACACACAAATTGGTATAGAAT [CACACA_site380] | 8.53 ± 0.47
AAAAAAATATATATATATATATATATATATATATAT [TGCATGCA_negctrl_site7] | 10.1 ± 0.26
TAAAATGTACAGGACGCACACACATATATATATATA [CACACA_site3673] | 10.1 ± 0.22
ATATATATATGTTTGTGTACTTATGATATCATATAA [XGTACX_site3276] | 9.66 ± 0.099
TGCATATACTCAAGCACACATATATATATATATATA [CACACA_site4733] | 10.2 ± 0.33
GTATGTATATATGTATGTACTTATGTATCATTATTA [XGTACX_site2438] | 8.35 ± 0.26
GCGTTATTAAATAATTCACACACATATATATATATA [CACACA_site8711] | 10 ± 0.38
CATATACATACACATACACACATACACCCATACACA [CACACA_site8514] | 8.77 ± 0.55
ATTATAACACCTCCCCCCCTTTTTTTATGAAGACCA [CACACA_negctrl_site1043] | 10.6 ± 0.18
TAAAAAATAAGATATACACACATATATATATATATA [CACACA_site2324] | 10.2 ± 0.42
TATTATTATTATTATTTTAAAAGAAATAAAAATATG [XGTACX_negctrl_site119] | 8.1 ± 0.39
TTTTTTTTTTTGTTCACACATATATATATATATATA [CACACA_site5376] | 10.2 ± 0.37
TTTAAGATTTTGTAATGTACATATATACATATATAT [XGTACX_site399] | 8.45 ± 0.33
GATATTCATTATATATGTACATATATGTAATATATA [XGTACX_site2210] | 8.55 ± 0.24
AATATTTAAGTACTGGTGCGTGTATATAATGATTAA [GTGCAC_site9633] | 8.665 ± 0.078

Sequence | gcPBM binding intensity (ln)
ATATATATATAATTATATAAAATATATCATATGTTA [XGTACX_negctrl_site47] | 9.37 ± 0.14
GATATAAACGTATATGTACATATATATATATATATA [GTGCAC_negctrl_site186] | 10.2 ± 0.41
AGAATAATACAAAAATGTACATTAATAAAAAGATAG [XGTACX_site780] | 8.99 ± 0.42
AATATAATATAATGCACACATAAAAAAAAAAAAATC [CACACA_site1303] | 8.7 ± 0.32
TTTTTTCTTTTTTTTTGTACATATAATATTTATGTT [XGTACX_site302] | 8.62 ± 0.4
ATGCATATAATTATATGTACATATAAGAAATATATA [XGTACX_site517] | 8.71 ± 0.37
AAAACAGACAAACACACACACACATATATATATATA [CACACA_site3393] | 10.1 ± 0.49
TTATACAACAAGAAAATTATAAAATGTAACATATAT [GTGCAC_negctrl_site406] | 8.53 ± 0.42
ATATTTATGACCGTACGTACCTAACAATACAATCAA [XGTACX_site4511] | 8.67 ± 0.099
TTATATGCATAAAAACGTACAAAAATGTATTCATGT [XGTACX_site2215] | 8.71 ± 0.38
TTTTTTTTTTTTTTTTATTTATATATATATATATAT [CACACA_negctrl_site582] | 9.98 ± 0.23
TACACCCACCCACATACACACACATACACATATATA [CACACA_site8503] | 9.33 ± 0.71
AAACAGAAGACATATACACACATACAAAAAAGTGCA [CACACA_site4699] | 8.81 ± 0.33
TAAAAAATAAAAAAAGCACACACATATATATATATA [CACACA_site8567] | 10.3 ± 0.25
CATAAACTTTTTAACACACACTTATATATATATATA [CACACA_site4747] | 10.3 ± 0.23
ATATACATATATATATGTACTTATTTATTTATTTAT [XGTACX_site2532] | 8.56 ± 0.26
GCATATATCAAATATCGTACATTTTTTAAATTAAAA [XGTACX_site3994] | 8.42 ± 0.47
TATACATATTTGTATTGTACATAAACTAAATCTTCA [XGTACX_site610] | 8.21 ± 0.36
AAAAAAAAAAAAAATACACACATATATATATATATA [CACACA_site85] | 10.1 ± 0.34
TAATATCATTTATGTAGTACTATAACAAGAACTATA [XGTACX_site3618] | 8.33 ± 0.35
CAACGATACAAAAAAGGTACACATATATATATATAT [XGTACX_site8688] | 10.2 ± 0.47
ATATATTTATTTATATGTACATATTATATATTATAG [XGTACX_site3371] | 8.55 ± 0.35
AACGCACATATATTTATGTATATATATATATATATA [GTGCAC_negctrl_site478] | 10.2 ± 0.31
ATGGACAAGTTAAACGCACACAAATATATACAGACA [CACACA_site1652] | 9.15 ± 0.73
ATAAATATTGGGTGCACACACATAATATATATATAT [CACACA_site2272] | 10.1 ± 0.21

Sequence | gcPBM binding intensity (ln)
AACATATACACGAACACACACACATATATATATATA [CACACA_site502] | 10.1 ± 0.38
ATACATGAATAAATATGTACACATATAAAAACATAT [XGTACX_site2740] | 8.68 ± 0.23
AAAAAAAAAAAAAATACACACATATAAATATAAATA [CACACA_site6189] | 8.3 ± 0.49
ATATAGATGCATAATACACACATCAGATAATTAACC [CACACA_site6871] | 8.64 ± 0.33
AAATTTATAAATTAAAGTACATATTTCTTGAATATT [XGTACX_site859] | 8.34 ± 0.48
ATATATATATATTTATGTACATATTATTTATTCTTT [XGTACX_site6567] | 9.94 ± 0.17
AATAAATTGAAACACACACACACATATATATATATA [CACACA_site848] | 10.2 ± 0.32
AGGATATATAAGTATACACACATATTTATATTTATA [CACACA_site6239] | 8.23 ± 0.42
TAATAATTAATTAATATAATATTTTTTCATAATTAT [XGTACX_negctrl_site602] | 8.22 ± 0.4
AATATGTCTATATTTTTTATATGGAAATATTATAAA [GTGCAC_negctrl_site700] | 7.92 ± 0.39
TACAGAAATTTATATATATATATATATATATATATA [XGTACX_negctrl_site209] | 9.95 ± 0.62
ATAATAAAAATAAAATGTACATACATAAATATATAT [XGTACX_site6228] | 8.62 ± 0.28
AATATATAGAGAGATATGCACACTGTATGAATGCAC [CACACA_site2677] | 8.58 ± 0.014
TGTATAATATTTGGTGCACACAAATTAACAACTGTT [CACACA_site9245] | 9.21 ± 0.32
AAATGGAGTTAATATTGTACATATATATATATATAT [XGTACX_site5452] | 10.3 ± 0.18
TTTTTTTTTTTTTTTTTTTATGTATACATATTTATA [TGCATGCA_negctrl_site234] | 8.28 ± 0.43
AAATAAAATACAATATGATAAAATGTTATCATATAT [CACACA_negctrl_site538] | 8.35 ± 0.38
ATACACACATATATGTGTACATATACATATATATAT [XGTACX_site6744] | 9.53 ± 0.32
AAGTTTTTTTTTAACACACACATAATAAAATAAATA [CACACA_site446] | 8.46 ± 0.31
AAAAAAATTAAACACACACACACATATATATATATA [CACACA_site4718] | 10.1 ± 0.25
TTAACAGTAAAACACAGTACATATATACTTAAAACA [XGTACX_site1930] | 8.59 ± 0.35
CATATACATACACATACACACATACAGACATACACA [CACACA_site6919] | 8.69 ± 0.37
